PubChem BioAssay
Unmarked numbers belong to inactive results. How the calls were made is not given here.

Target: Pantothenate synthetase (Mycobacterium tuberculosis (strain ATCC 25618 / H37Rv)) (UniProt P9WIL5)
Assay: Coupled enzyme confirmation of inhibitors against recombinant Mtb PanC (AID 375);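 further: 0% = full reaction with vehicle and 100% = no enzyme background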
Conditions: coupled enzyme assay; at 10 µM, active compounds read high

Sequence of Pantothenate synthetase (Mycobacterium tuberculosis (strain ATCC 25618 / H37Rv)) (P9WIL5 whole entry, looked up): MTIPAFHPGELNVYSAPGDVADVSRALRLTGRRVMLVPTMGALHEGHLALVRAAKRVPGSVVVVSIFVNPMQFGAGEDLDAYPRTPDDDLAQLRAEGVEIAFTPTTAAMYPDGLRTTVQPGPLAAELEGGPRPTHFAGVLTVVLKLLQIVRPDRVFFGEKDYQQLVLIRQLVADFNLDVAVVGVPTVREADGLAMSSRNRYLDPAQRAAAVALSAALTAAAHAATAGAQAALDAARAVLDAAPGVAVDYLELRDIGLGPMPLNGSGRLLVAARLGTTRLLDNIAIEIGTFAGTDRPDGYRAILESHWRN

Compound: Cc1onc(-c2ccccc2Cl)c1C(=O)NCc1cccnc1
- inhibition: 0%

Compound: COc1cccc(C2=NOC(C(=O)N3CCc4ccccc4C3)C2)c1 (configuration not stated)
- inhibition: 0%

Compound: CCc1ccc(NS(=O)(=O)c2ccc3[nH]cc(C(=O)N4CCCCC4)c(=O)c3c2)cc1
- inhibition: 0%

Compound: S=C(c1cccs1)N1CCCC1
- inhibition: 0%

Compound: O=C(O)CSC1CC(=O)N(c2ccc(Cl)c(Cl)c2)C1=O (configuration not stated)
- inhibition: 0%

Compound: Cc1ccc(-c2nnc3c4ccccc4c(C)nn23)cc1NC(=O)c1ccco1
- inhibition: 0%

Compound: CC(C)[C@H](NC(=O)NCc1ccc(Cl)cc1)C(=O)O
- inhibition: 0%

Compound: CCOC(=O)C1CCN(C(=O)CSc2cc(=O)n(CC)c3ccccc23)CC1
- inhibition: 4%

Compound: C=CCn1c(SCC(=O)NCC2CCCO2)nnc1C1CCCCC1 (configuration not stated)
- inhibition: 8%

Compound: O=C(C1CC1)N1CCC(c2nc(-c3ccc(S(=O)(=O)NCC4CCCO4)cc3)no2)CC1 (configuration not stated)
- inhibition: 0%

Compound: O=C(O)C1C2C=CC(O2)C1C(=O)NCc1ccc(Cl)cc1 (configuration not stated)
- inhibition: 13%

Compound: CC(C)(C)SCCNC(=O)COc1ccc(Cl)cc1
- inhibition: 0%

Compound: C[C@H]1C[C@H]2[C@@H]3CCC4=CC(=O)C=C[C@]4(C)[C@@]3(Cl)[C@@H](O)C[C@]2(C)[C@@]1(O)C(=O)CO
- inhibition: 4%

Compound: CCCCCn1c(CN2CCN(C(=O)OCC)CC2)nc2c1c(=O)[nH]c(=O)n2C
- inhibition: 3%

Compound: CCSc1nc2c(c(=O)n1CC)SC(C)C2 (configuration not stated)
- inhibition: 0%

Compound: COc1ccccc1C(=O)NCC(=O)Nc1ccccc1
- inhibition: 0%

Compound: CCOc1ccc(-n2c(=O)cc(N3CCN(c4ccccc4)CC3)[nH]c2=O)cc1
- inhibition: 0%
